Compound activity as filed in PubChem.
TRHR agonist – qHTS for Small Molecule Agonists and Allosteric Enhancers of Human TRH Receptor: Primary Screen for Agonists. TRHR cells, calcium flux fluo-8, FDSS agonist mode. 0.18% of 360,000 active. Thyrotropin-releasing hormone receptor (Homo sapiens), P34981. AID 493084, 2011. activation, % at 2 µM
Target sequence (P34981 whole entry, looked up): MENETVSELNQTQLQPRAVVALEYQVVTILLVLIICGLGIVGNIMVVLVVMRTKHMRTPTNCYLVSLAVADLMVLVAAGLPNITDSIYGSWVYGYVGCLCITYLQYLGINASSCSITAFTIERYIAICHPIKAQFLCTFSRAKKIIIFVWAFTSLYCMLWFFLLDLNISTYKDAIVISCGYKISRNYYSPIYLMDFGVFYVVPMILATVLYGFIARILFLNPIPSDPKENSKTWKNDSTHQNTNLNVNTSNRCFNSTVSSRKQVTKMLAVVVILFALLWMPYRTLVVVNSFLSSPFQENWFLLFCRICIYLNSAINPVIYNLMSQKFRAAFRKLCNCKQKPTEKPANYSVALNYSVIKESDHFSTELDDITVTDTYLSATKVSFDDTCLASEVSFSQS
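In this calcium-flux screen, cells bearing human TRHR are dye-loaded with fluo-8, baselined for 10 cycles, then exposed to library compounds; positive kinetic calcium responses during the agonist phase mark hits, with TRH as control.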
D1 agonist – Allosteric Agonists of the Human D1 Dopamine Receptor: qHTS; D(1A) dopamine receptor (Homo sapiens), P21728; HEK293 T-REx D1 cells, calcium flux, agonist mode; activation, % at 2 µM; 1% of 360,000 active; AID 504660, 2011
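Agonism was scored from calcium flux recorded over 180 s (1 read/s) after pintool compound addition, following a 10-cycle baseline. Cells were inducible force-coupled HEK293 TREx D1, plated overnight at 30 C and loaded with no-wash calcium dye.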
D1 antagonist – Antagonist of Human D 1 Dopamine Receptor: qHTS; D(1A) dopamine receptor (Homo sapiens), P21728; HEK293 TREx D1 cells, calcium flux, dopamine EC80; stronger effect = lower value; activity change, negative = inhibition, % at 10 µM; 3.2% of 360,000 active; in the data active = activity change below about -30%
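Tetracycline-induced HEK293 Trex D1 cells, force-coupled to calcium, dye-loaded; compounds added and read 180 s, then EC80 dopamine added and calcium flux tracked kinetically another 180 s.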
D1 PAM – Potentiators of Human D1 Dopamine Receptor: qHTS; D(1A) dopamine receptor (Homo sapiens), P21728; HEK293 TREx D1 cells, calcium flux, dopamine EC20 potentiation; potentiation, % at 10 µM; 0.036% of 360,000 active; in the data active = potentiation above about 30%
TRHR PAM – qHTS for Small Molecule Agonists and Allosteric Enhancers of Human TRH Receptor: Primary Screen for Enhancers. 0.66% of 360,000 active. TRHR cells, fluo-8 calcium fluorescence, EC20 TRH enhancement. enhancement, % at 2 µM. Thyrotropin-releasing hormone receptor (Homo sapiens), P34981. AID 493056, 2011; in the data active = enhancement above about 30%
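TRHR-expressing cells loaded with fluo-8 calcium dye were read kinetically (ex 480/em 530) during compound addition, then stimulated with an EC20 of TRH (10 nM final). Enhancement of the Gq-mediated intracellular calcium response was scored.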
Each line names hits and unclear results; the compound was inactive in the other large screens; ! = not active in a repeat. Only some compounds are listed: those with a hit (about 4.6% of all), similar ones and a draw of the others. Cut-off read from the data, not from the text of the source, unless noted: active = activation above about 30%; inactive = the rest.

O=C(c1ccc2c(c1)N(Cc1ccccc1)C(=O)c1ccccc1S2=O)N1CCC(Cc2ccccc2)CC1 (configuration not stated)	none
COc1cc(CN2CCN(C(O)(c3ccccc3)c3ccccc3)CC2)cc(OC)c1OC	D1 antagonist -67
Cn1ccc2c(OCC(=O)Nc3ccc([N+](=O)[O-])cc3)cccc2c1=O	D1 antagonist -37.0
O=C(CCN1CCN(c2ccccc2)CC1)c1ccc(Br)cc1	D1 antagonist -30
Cc1ccc(NS(=O)(=O)c2ccc(C(=O)N3CC(C)CC(C)C3)cc2)cc1 (configuration not stated)	D1 agonist 73, D1 antagonist -42
COc1ccc(N2CC(NC(=O)C(=O)c3c[nH]c4ccccc34)CC2=O)cc1 (configuration not stated)	none (no result: D1 antagonist)
Cc1ccc(OCC(=O)NCCCNC(=O)c2ccc(C)nc2)cc1	none
Cc1ccc(C)c(S(=O)(=O)c2nnn3c2nc(NC2CCCCC2)c2sccc23)c1	none
COc1ccc(NC(=O)COc2ccc(C)nc2[N+](=O)[O-])cc1S(N)(=O)=O	D1 antagonist -40
CCOc1ccc(S(=O)(=O)N(C)c2ccc(OCC(=O)N3c4ccc(C)cc4C4CN(C)CCC43)cc2)cc1 (configuration not stated)	D1 antagonist -40.5
Cc1c(CC(=O)N2CCCCC2)c(=O)oc2cc(O)ccc12	none
COc1ccc(NC(=O)NCCN2CCN(c3cccc(Cl)c3)CC2)cc1	D1 antagonist -61.4
COc1ccccc1NC(=O)CSc1nccn1Cc1ccccc1	none
O=C(NCc1ccc2c(c1)OCO2)c1nc(S(=O)(=O)Cc2ccccc2F)ncc1Cl	D1 antagonist -49.4
Cc1cc(C(C)(C)C)ccc1OCCN1CCCC1	none
COCCn1c(SCC(=O)N2CCN(c3ccccc3)CC2)nc2c(c1=O)SC(C)C2 (configuration not stated)	D1 antagonist -35.0
COc1cc([N+](=O)[O-])ccc1NC(=O)NCC1CCN(Cc2ccc(Cl)cc2)CC1	D1 agonist 31, D1 antagonist -33
Cc1cc2c(s1)c1cnn(Cc3ccccc3F)c(=O)c1n2C(C)C	none
CC(C)CNC(=O)c1ccccc1NC(=O)c1ccc(CSc2ccccc2)cc1	D1 agonist 32.2
OCCN1CCN(c2nc(-c3ccccc3)c3cc(Br)ccc3n2)CC1	D1 agonist 45, D1 PAM 44
Cc1ccc(NC2=NC3(CCCC3)N=C(N)N2)c(C)c1	D1 antagonist -37
FC(F)(F)c1cccc(Nc2c3c(nc4ccc(Cl)cc24)CCC3)c1	D1 antagonist -32
COC(=O)c1cc(S(=O)(=O)N2CCN(c3ccc(C(C)=O)cc3)CC2)c[nH]1	D1 antagonist -32.2
N#CCCN(CCN1CCCC1)S(=O)(=O)c1ccc(-c2ccc([N+](=O)[O-])cc2)cc1	D1 agonist 39
CCOC(=O)C(NC(=O)Nc1ccc(F)cc1F)(Oc1ccccc1)C(F)(F)F (configuration not stated)	TRHR PAM 31
Cn1cnc(S(=O)(=O)N2CCCC(C(=O)NCc3ccccc3)C2)c1 (configuration not stated)	none
Cc1c(Cl)c([N+](=O)[O-])nn1Cc1ccc(C(=O)N/N=C\c2cccc(Br)c2)o1	none
O=S(=O)(NCc1ccc2c(c1)OCO2)c1cccc2cccnc12	D1 antagonist -52
Cc1ccc(C(=O)NC(=S)Nc2ccc(S(=O)(=O)N3CCN(C)CC3)cc2)cc1	D1 antagonist -56
CCOC(=O)c1ccc(NCc2ccc3c(c2)OCO3)cc1	none
CCOc1ccccc1NC(=O)COc1coc(CN2CCc3ccccc32)cc1=O	none
CCC1=C(c2ccc(C)cc2)S(=O)(=O)N=C1N1CCC(C(=O)NCCc2ccc(Cl)cc2)CC1	none
CC12CCC(C(=O)N(c3ccc(Cl)cc3)C1=O)C2(C)C (configuration not stated)	none
O=C(NCc1ccccc1)C(=O)NCC(c1ccco1)S(=O)(=O)c1ccccc1 (configuration not stated)	none (no result: D1 antagonist)
Cc1sc(-c2cccnc2)nc1OC(=O)C1CC1	none
COc1ccc(OC)c(NC(=O)Nc2cccc(Cn3cccn3)c2)c1	D1 antagonist -36
CCC(Cn1nnc2ccccc2c1=O)NC(=O)Nc1cc(OC)cc(OC)c1 (configuration not stated)	none
CC(NCc1ccc(S(N)(=O)=O)cc1)C(=O)Nc1ccc([N+](=O)[O-])cc1Cl (configuration not stated)	D1 antagonist -30
CC(C)(C)C1CCC(OCC(O)CN2CCCC2)CC1 (configuration not stated)	D1 agonist 33
O=[N+]([O-])c1cccc(NNS(=O)(=O)c2ccccc2F)c1	none
O=C(O)C1CCCN(C(=O)c2cccc3ccccc23)C1 (configuration not stated)	none
CCn1c(=O)c2cc(C(=O)Nc3cc(F)ccc3F)sc2c2ccccc21	none
COc1cccc(CNC(=O)CCc2c(C)nn(-c3ccc(N4CCOCC4)nn3)c2C)c1	none
CCOc1ccc(NC(=O)Nc2cc(-c3ccccc3)sc2C(=O)OC)cc1	none
Cc1ccc(C(=O)C(C)Oc2cccc(NC(=O)c3ccco3)c2)cc1 (configuration not stated)	D1 agonist 42
O=C(CSc1nc(=O)n2ccccc2n1)NCc1ccccc1	none
Cn1ncc(Cl)c1C(=O)N/N=C/c1cccc(OC2CSC2)c1	D1 antagonist -45
O=C(CCCC(=O)c1ccc(F)cc1)c1ccc(F)cc1	none
Cc1ccc(C(=O)NCCCNC(=O)c2ccco2)cc1	none
CCOC(=O)c1sc(NC(=O)/C=C/c2ccc(OCC)cc2)c(C(=O)OCC)c1C	none
Cn1cccc1/C=N\NC(=O)C1COc2ccccc2O1 (configuration not stated)	D1 antagonist -38
CN(CC(=O)Nc1cccc(Cl)c1)S(=O)(=O)c1ccc2[nH]c3c(c2c1)CCCC3	D1 antagonist -35
COc1ccc(OC)c(NC(=O)CCN2CCN(c3ccccc3F)CC2)c1	D1 antagonist -38
O=C(NCCc1ccccc1)c1nnc(Cc2cccc(F)c2)o1	D1 agonist 38
Cc1cc(C)c(C)c(OCC(=O)Nc2ccc(S(=O)(=O)Nc3nc(C)cc(C)n3)cc2)c1	none
O=C(Nc1cc(C(F)(F)F)ccc1Cl)c1noc2c1CCCCC2	none
